Data taken from PubChem BioAssay (NCI).
This is part of a sample that, as a whole, favours compounds with a hit. Of some 79,000 tested, about 15% had one in any assay. Calls of active or inactive are those of the source. Cut-off read from the data, not from the text of the source: active = growth inhibition above about 70%; inactive = the rest.

What was measured:
[1] = NCI Yeast Anticancer Drug Screen. Data for the rad50 strain (AID 155);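 note: 0% = growth of vehicle-only cultures of the same strain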; conditions: S. cerevisiae rad50 strain growth inhibition; at 50.0 µM; active compounds read high
Summary of the method: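 Yeast carrying a defined DNA repair defect were exposed to test compounds, and growth was compared with vehicle-treated controls to give percent inhibition.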

[2] = NCI Yeast Anticancer Drug Screen. Data for the mec2-1 strain (AID 157); conditions: S. cerevisiae mec2-1 strain, at 50.0 µM, active compounds read high
Summary of the method: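 Yeast mec2-1 mutant treated with compound. Readout: growth inhibition vs vehicle controls.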

[3] = NCI Yeast Anticancer Drug Screen. Data for the sgs1 mgt1 strain (AID 161);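 note: 0% = growth of cultures given vehicle only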; conditions: S. cerevisiae sgs1 mgt1 strain, at 50.0 µM, active compounds read high
Summary of the method: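 Read-out: growth inhibition vs vehicle controls. Cells: mutant yeast strain deficient in DNA damage repair.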

[4] = NCI Yeast Anticancer Drug Screen. Data for the cln2 rad14 strain (AID 165);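 note: 0% = growth equal to vehicle treated cultures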; conditions: S. cerevisiae cln2 rad14 strain, at 50.0 µM, active compounds read high
Summary of the method: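 cln2 rad14 yeast strain; compound exposure; growth inhibition read vs vehicle controls.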

[5] = NCI Yeast Anticancer Drug Screen. Data for the bub3 strain (AID 167); conditions: S. cerevisiae bub3 mutant strain, at 50.0 µM, active compounds read high
Summary of the method: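 Compounds were applied to a genetically altered yeast strain carrying a cell-cycle control defect. Growth inhibition was scored against vehicle-treated controls.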

[6] = NCI Yeast Anticancer Drug Screen. Data for the mlh1 rad18 strain (AID 175); conditions: S. cerevisiae mlh1 rad18 strain growth inhibition; at 50.0 µM; active compounds read high
Summary of the method: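 Yeast w/ defined DNA-repair lesions; compound exposure; growth vs vehicle controls → % inhibition.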

Measured: growth inhibition

O=C(CCBr)Nc1ccc(Cl)cc1C(=O)c1ccccc1
inactive: [1] 6.65% | [2] 5.5% | [3] 10.2% | [4] -2% | [5] 54.8% | [6] -5.95%

CC(Br)C(=O)C(CCN(C)C)(c1ccccc1)c1ccccc1 (configuration not stated)
inactive: [1] 17.6% | [2] -0.05% | [3] 7.95% | [4] -6.4% | [5] 21.8% | [6] 17.1%

Cc1ccc(OP(=O)(Oc2ccc(C)cc2)Oc2ccc(C)cc2)cc1.Cc1ccc(OP(=O)(Oc2ccc(C)cc2)Oc2ccc(C)cc2)cc1.[Cl][Ni][Cl]
inactive: [1] 23.5% | [2] 35.8% | [3] 29.4% | [4] 4.2% | [5] 38.4% | [6] 59.3%

CC(=O)c1cccc(S(=O)(=O)F)c1
inactive: [1] -9.7% | [2] -11.3% | [3] -3.25% | [4] 13% | [5] -14.9% | [6] -11.8%

COc1cc2cc(c1Cl)N(C)C(=O)CC(OC(=O)C(C)C)C1(C)OC1C(C)C1CC(O)(NC(=O)O1)C(OC)/C=C/C=C(C)C2 (configuration not stated)
inactive: [1] -15.9% | [2] -9.9% | [3] -19.4% | [4] -22.8% | [5] -21.2% | [6] -3.7%

CSc1ccc([As](=O)(O)O)cc1
inactive: [1] 15.2% | [2] 4.45% | [3] 30.9% | [4] 24.3% | [5] -18.1% | [6] 46.5%

CCOP(N)(=O)SC (configuration not stated)
inactive: [1] -11.1% | [2] 8% | [3] -11.8% | [4] -12.8% | [5] -7.45% | [6] 23.6%

Cc1ccc(S(=O)(=O)N/N=C(\CCN2CCCC2)CC(c2ccccc2)c2c(O)c3ccccc3oc2=O)cc1 (configuration not stated)
inactive: [1] 14.6% | [2] 9.1% | [3] 20.8% | [4] 21.8% | [5] 9.95% | [6] 17.6%

CCN(CC)CCn1c(=O)n(C)c2ccccc21
inactive: [1] 2.75% | [2] -18.7% | [3] -13.3% | [4] -35% | [5] -1.65% | [6] 20.9%

C1CCC(NC2CCCC2)CC1
inactive: [1] 18% | [2] 47.1% | [3] 32.6% | [4] 59% | [5] 12.4% | [6] 13.1%

CC1N2C3(c4ccccc4)OC(c4ccccc4)(c4ccccc43)C12c1ccccc1 (configuration not stated)
inactive: [1] 9.8% | [2] 13.2% | [3] 4.95% | [4] 31.9% | [5] 0.8% | [6] 4.05%

CCCC[S][Sn]([CH2]CCC)([CH2]CCC)[S]CCCC
active: [1] 95.8% | [2] 92.3% | [3] 94.7% | [4] 89.2% | [5] 93.2% | [6] 95.5%

O=[As](c1ccccc1)(c1ccccc1)c1ccc(Br)cc1
inactive: [1] 31.1% | [2] 1.25% | [3] 12.2% | [4] 5.1% | [5] 6.2% | [6] 4.7%

NC1CC=C(COC(=O)C(O)(c2ccccc2)C2CC2)CC1 (configuration not stated)
inactive: [1] -12.9% | [2] -14.7% | [3] -23.6% | [4] 3.65% | [5] -7.4% | [6] -31.4%

O=C1NC(=O)C(=Cc2ccco2)C(=O)N1
inactive: [1] -4.4% | [2] -26.4% | [3] -7.85% | [4] 5.65% | [5] -31.6% | [6] -3.3%

N.N.N.N.N.NC(=O)[O-].[Co+3].[I-]
inactive: [1] -14.1% | [2] 3.9% | [3] -13.1% | [4] 25.7% | [5] -7.75% | [6] -15.7%

[NH2-].[NH2-].[NH2-].[NH2-].[NH2-].[NH2-].[Ru+6]
inactive: [1] -15.8% | [2] -12.1% | [3] -21.9% | [4] 9.4% | [5] -24.1% | [6] -20.8%

CC(C)CCN(CCc1ccccc1[N+](=O)[O-])CCC(C)C
inactive: [1] 12.1% | [2] -7.45% | [3] -8.7% | [4] -36.9% | [5] 44.1% | [6] 38.6%

CN1C(=O)c2ccccc2NC(=O)C12O[C@@H]2c1ccccc1 (some centres not stated)
inactive: [1] 0.05% | [2] -19.7% | [3] -4.95% | [4] 14.3% | [5] -9.7% | [6] -16.9%

C[As+](c1ccccc1)(c1ccccc1)c1cccc2ccccc12
inactive: [1] 10.2% | [2] 38.9% | [3] 21.2% | [4] -10.1% | [5] 26.1% | [6] 34.3%

CC1=CC23C(COC(=O)C24CO4)C(C(=O)O)=CC3C1C (configuration not stated)
inactive: [1] -22.8% | [2] -19.7% | [3] -13.3% | [4] 27% | [5] -8.95% | [6] -5.7%

Nc1ccc2c(c1)[O][Sn]([c]1ccccc1)([c]1ccccc1)[O]C2=O
active: [1] 85.5% | [2] 89.5% | [3] 89.1% | [4] 89.2% | [5] 88.1% | [6] 89.3%

CC(=O)C1CCC2C3CC=C4CC(OOS(=O)c5ccc(C)cc5)CCC4(C)C3CCC12C (configuration not stated)
inactive: [1] 43.2% | [2] 20.1% | [3] 46.2% | [4] -31.4% | [5] 22.4% | [6] 24.1%

CN1C2CCC1CC(OC(=O)/C=C\c1ccccc1)C2 (configuration not stated)
inactive: [1] 29% | [2] -7.7% | [3] -5.45% | [4] 1.95% | [5] 8.45% | [6] 9.6%

CC(C)(C)SCC(NC(=O)OCc1ccccc1)C(=O)O (configuration not stated)
inactive: [1] 10.8% | [2] 1.7% | [3] 14.3% | [4] 18.9% | [5] 4.25% | [6] 7%

O=C1NC(=S)NC(=O)C1=Cc1ccc2ccccc2n1
inactive: [1] -7.9% | [2] -0.6% | [3] 1.55% | [4] 8.4% | [5] -6.35% | [6] -16.4%

CC1[N-]C(/C=N/O)NC(C)N1.CC1[N-]C(/C=N/O)NC(C)N1.[Br][Ni+2][Br] (configuration not stated)
inactive: [1] -14.9% | [2] -10% | [3] -22.3% | [4] -19% | [5] 0.65% | [6] -15.7%

COc1ccc([As]=O)cc1N (configuration not stated)
inactive: [1] 4.8% | [2] 18.1% | [3] 8.75% | [4] 7.25% | [5] -7.45% | [6] -10.5%

CC(=O)N(C)C(=O)Oc1cccc2ccccc12
inactive: [1] -8.35% | [2] 17.4% | [3] -10.8% | [4] -34.2% | [5] -27.1% | [6] -0.55%

NC(=O)c1cccc([As]=O)c1 (configuration not stated)
inactive: [1] -11.4% | [2] 17.4% | [3] 13.8% | [4] -18.6% | [5] 0.85% | [6] -17.6%

CC(C)OP(=S)(Oc1ccc(Cl)cc1Cl)OC(C)C
inactive: [1] 20.9% | [2] -11.7% | [3] 31.9% | [4] 8.8% | [5] 21.2% | [6] 8%

CN1CN(c2ccccc2)C2(CCN(CCC3Oc4ccccc4O3)CC2)C1=O
inactive: [1] -22.4% | [2] 6.45% | [3] -0.4% | [4] -1.2% | [5] -1.35% | [6] 3.35%

CCC1NCCc2cc(OC)c(O)cc21 (configuration not stated)
inactive: [1] -5.9% | [2] 0.35% | [3] -6.25% | [4] 1.4% | [5] 1.85% | [6] -11.4%

[N-]=[N+]=NC12CC3CC(CC(C3)C1)C2
inactive: [1] -9.7% | [2] -6% | [3] -7.45% | [4] -9.35% | [5] -25.6% | [6] -20.2%

c1ccc(P2(c3ccccc3)=NSN=S=N2)cc1
inactive: [1] -4.75% | [2] -8.7% | [3] -8.65% | [4] -16.6% | [5] 1.35% | [6] -1.45%

Cc1ccc2c(c1)Cc1ccccc1-2
inactive: [1] 22.9% | [2] -17.2% | [3] 16.9% | [4] 23.7% | [5] 10.2% | [6] 34.9%

N.N.N.N.N.NC(=O)c1nn[n-]n1.[Cl-].[Co+3]
inactive: [1] -27.2% | [2] -3% | [3] -9.45% | [4] 0% | [5] -27.3% | [6] -17.1%
